From PubChem
ssDAF-12 act: activators of S. stercoralis DAF-12 nuclear receptor | HEK293 ssDAF-12/GRIP1 lit1-tk-luc reporter, luminescence; % of 3 µM dafachronic acid response | activation, % at 6.8 µM | 370,000 tested, 1% active | AID 652126;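 active means activation above the mean over all tested compounds plus 3 SD, cut at about 0.9% in these data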;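 further: 0% = DMSO-only wells and 100% = 3 µM delta7-dafachronic acid wells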
hgDAF-12 ag: agonists of H. glycines DAF-12 nuclear receptor; HEK293 GAL4-hgDAF12 UAS-luciferase reporter, agonist luminescence; normalized to butyrate control; activation, % at 6.8 µM; 370,000 tested, 1.8% active; AID 687014;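 active means activation above a cutoff set at the mean of all screened compounds plus 3 SD, cut at about 10% in these data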;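 further: 0% = DMSO wells and 100% = sodium butyrate wells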
DAX1 inh-1: DAX1 (NR0B1) inhibition, primary screen. HEK293T StAR-luciferase reporter, SF-1/DAX-1 repression relief. inhibition, % at 6.8 µM. 370,000 tested, 1.1% active;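 active means inhibition above the mean over all tested compounds plus 3 SD, cut at about 3.6% in these data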;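 further: 0% = DAX-1 cells with DMSO and 100% = cells lacking DAX-1 with DMSO; higher inhibition means more luminescence from relief of DAX-1 repression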
hcDAF-12 act: activates DAF-12 receptor from parasite H. contortus; activation, % at 6.8 µM; AID 652067; HEK293 hcDAF-12 lit1-tk-luc reporter, luminescence; 0% DMSO, 100% Δ7-dafachronic acid; 370,000 tested, 1.4% active;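 active means activation above the mean of all tested compounds plus 3 SD, cut at about 5.5% in these data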;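 further: 100% = response to 3 µM Δ7-dafachronic acid high control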
DAX1 inh-2: NR0B1 (DAX1) inhibition; P51843; HEK293 Gal4-DAX1 luciferase reporter, luminescence; inhibition, % at 6.75 µM; 340,000 tested, 0.99% active; AID 504766;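 active means inhibition above the mean over all tested compounds plus 3 SD, cut at about 4.2% in these data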;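 further: 0% = DAX1-transfected cells with DMSO and 100% = empty-vector control cells with DMSO; inhibition shows as a rise in luminescence from relieved DAX1 repression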
Target sequence (P51843 207-470 limits assumed): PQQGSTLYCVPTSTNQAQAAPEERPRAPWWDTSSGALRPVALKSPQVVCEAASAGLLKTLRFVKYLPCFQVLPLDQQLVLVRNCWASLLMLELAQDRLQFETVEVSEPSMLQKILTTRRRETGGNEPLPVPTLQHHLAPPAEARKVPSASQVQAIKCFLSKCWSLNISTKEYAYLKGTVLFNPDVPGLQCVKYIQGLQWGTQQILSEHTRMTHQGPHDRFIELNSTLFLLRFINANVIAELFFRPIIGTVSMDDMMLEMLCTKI
SMARCA2 activ: activators of SMARCA2 function | MG213 cells, MMTV-luciferase reporter, dexamethasone, overnight | activation, % at 9.1 µM | 370,000 tested, 1% active; in the data active means activation above about 7.8%;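 further: 0% = vehicle wells and 100% = reference activator wells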
LXRb hcDAF ctr: counter-screen for hcDAF-12 agonists: agonists of human LXR-beta; HEK293 Gal4-LXR tk-luc reporter, luminescence, 24 h; normalized: DMSO 0%, positive control 100%; 3,400 tested, under 10 active; AID 743027; activation, % at 6.8 µM; shares compounds with hcDAF-12 act;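 active means mean percent activation of the reporter above a cutoff set as the average over tested compounds plus their standard deviation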
Target sequence (P55055 whole entry, looked up, the tested form may be a part): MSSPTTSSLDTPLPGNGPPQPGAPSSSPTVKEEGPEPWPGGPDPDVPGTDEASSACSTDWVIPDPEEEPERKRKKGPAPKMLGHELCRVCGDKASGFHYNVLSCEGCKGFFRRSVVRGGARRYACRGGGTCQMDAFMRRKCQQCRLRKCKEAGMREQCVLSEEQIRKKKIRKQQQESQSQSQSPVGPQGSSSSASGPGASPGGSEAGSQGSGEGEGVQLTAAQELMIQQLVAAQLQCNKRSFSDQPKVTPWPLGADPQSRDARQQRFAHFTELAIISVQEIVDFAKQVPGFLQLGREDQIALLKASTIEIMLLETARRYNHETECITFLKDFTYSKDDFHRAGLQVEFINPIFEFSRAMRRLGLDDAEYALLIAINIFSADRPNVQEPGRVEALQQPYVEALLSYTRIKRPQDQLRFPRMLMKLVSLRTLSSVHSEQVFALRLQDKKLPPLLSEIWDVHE
hcDAF12 conf: confirmation of H. contortus DAF-12 agonists. shares compounds with hcDAF-12 act. HEK293 hcDAF-12 lit1-tk-luc reporter, luminescence; % of Δ7-dafachronic acid response. activation, % at 6.8 µM. 3,400 tested, 61% active;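 active means mean activation across triplicate tests above the threshold derived from the earlier primary screen, cut at about 5.5% in these data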;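 further: 0% = DMSO only wells and 100% = 3 µM Δ7-dafachronic acid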
* marks the source's active call; other numbers are inactive results; . = no result given. Only some compounds are listed: those with a hit (about 4.8% of all), similar ones and a draw of the others.

SMILES	ssDAF-12 act	hgDAF-12 ag	DAX1 inh-1	hcDAF-12 act	DAX1 inh-2	SMARCA2 activ	LXRb hcDAF ctr	hcDAF12 conf
Cc1[nH]c2ccccc2c1/C=N/Nc1nc(Nc2ccc(F)cc2)nc(N2CCOCC2)n1	-0.4	3.4	0.6	6.8*	1.6	0.7	-0.3	2.4
O=C(CN1CCCCCC1)N/N=C/c1ccc2ccccc2c1	0.2	4.5	0.8	8.1*	0.9	2.9	0.2	2.4
Cc1ccc(NC(=O)Nc2ccc3c(c2)CCC3)c(C)c1	-0.6	-0.1	1.4	0.9	0.0	1.4	.	.
CCC1(C)N=C(c2ccc3c(c2)OCO3)CC(c2ccccc2O)N1 (stereo unspecified)	-0.4	7.9	0.3	7.9*	0.7	4.0	0.8	4.7
N/C(=N\OC(=O)c1ccc(Cl)cc1Cl)c1ccccc1	0.1	10.3	2.5	7.3*	2.3	2.8	2.1	25.1*
COc1cccc(NC(=O)c2cc3ccccc3oc2=O)c1	-0.1	13.2*	2.6	7.2*	3.1	3.9	1.2	8.7*
COc1ccc(N=Cc2[nH]c3ccccc3c2O)cc1	0.7	8.0	-0.1	11.9*	1.0	-0.7	1.2	9.6*
CC[C@@]1(c2cccc(Cl)c2)C(=O)N(C(=O)OC(C)C)N1C(=O)OC(C)C	-0.8	-0.7	-0.9	-0.2	.	-2.0	.	.
Cc1c(NC(=O)C2CCCN(S(=O)(=O)c3ccccc3[N+](=O)[O-])C2)c(=O)n(-c2ccccc2)n1C (stereo unspecified)	-0.4	-0.2	-0.5	-1.3	.	-2.8	.	.
O=C(N/N=C/c1cc2c(cc1Br)OCO2)c1ccccn1	-0.5	6.3	1.8	2.9	.	2.4	.	.
O=C(Nc1cccc2cccnc12)c1ccc2c(c1)OCCO2	-0.3	6.9	0.3	8.7*	0.1	2.9	0.6	5.7*
COC(=O)c1ccc2nc(-c3ccc(C)cc3)c(Cc3cccc(Cl)c3)n2c1	0.2	1.4	-0.1	1.0	.	-0.2	.	.
Cc1ccc(S(=O)(=O)N/N=C\C=C\c2ccccc2)cc1	-0.9	2.6	1.0	6.7*	-0.2	-0.4	-0.2	-0.1
CC(C)(C)c1ccc(C(=O)NCCc2ccccc2)cc1	0.7	11.4*	2.6	6.6*	-1.0	3.5	2.1	11.7*
CC1CCc2c(nc3sc4c(c3c2N)CCCC4)C1 (stereo unspecified)	-0.4	20.6*	1.6	7.1*	1.3	3.3	0.6	2.0
CC(=O)c1c(CC(=O)O)[nH]n(-c2nc3ccccc3s2)c1=O	-0.3	6.9	1.5	6.6*	1.3	-1.1	0.0	4.6
CN1[C@@H](Cc2ccccc2)COc2cccc(F)c2S1(=O)=O	-1.4	-0.4	-0.9	-2.0	.	0.0	.	.
Cn1ncc(Cl)c1C(=O)Nc1nc2ccc(Cl)cc2s1	1.1*	12.2*	1.9	8.5*	3.5	3.4	1.2	10.2*
COC(=O)[C@H](CC(C)C)N(CCCc1cn(CC2CCCCC2)nn1)S(=O)(=O)c1ccc(F)cc1Br	-2.2	-5.0	-1.6	-3.1	.	-3.9	.	.
CCOC(=O)[C@@]12CCC3=C1N(CCC3)C(=O)[C@H](CC(=O)NCC13CC4CC(CC(C4)C1)C3)C2	-1.0	-3.0	-0.3	-1.5	.	-2.3	.	.
C=CCNc1cccc2c1S(=O)(=O)N[C@@H](Cc1ccccc1)CO2	-1.6	1.7	-1.5	1.1	.	-3.3	.	.
C/C(=C\C(=S)Nc1ccccc1)Nc1ccccc1	0.2	4.8	0.3	9.6*	-0.4	0.6	-0.1	6.1*
COCc1c(C(=O)Nc2nc(C)cs2)oc2ccccc12	0.0	2.6	0.0	6.8*	-1.6	0.2	0.1	5.7*
Cc1ccc(Nc2nnc(SC/C(O)=C(\C#N)c3nc4ccccc4[nH]3)s2)c(C)c1	0.5	1.4	-0.1	9.4*	1.1	-3.0	-0.2	5.5
Oc1c(Cl)cc(Cl)cc1C=Nc1cc(C(F)(F)F)ccc1N1CCc2ccccc2C1	3.2*	20.3*	3.4	20.7*	1.9	6.5	1.9	16.3*
SMILES	ssDAF-12 act	hgDAF-12 ag	DAX1 inh-1	hcDAF-12 act	DAX1 inh-2	SMARCA2 activ	LXRb hcDAF ctr	hcDAF12 conf
CC(=O)c1cc(-c2ccccc2)n(CC(=O)NCc2ccccc2Cl)c1C	0.0	0.7	-0.5	2.7	.	-3.7	.	.
O=C(C1=C(O)C(=O)N(CCN2CCOCC2)C1c1cccc(F)c1)c1cc2ccccc2o1 (stereo unspecified)	0.4	1.1	-0.3	8.3*	-0.2	-0.3	0.0	2.7
COc1ccc(NCc2nc3ccccc3n2C)cc1	2.4*	12.0*	2.3	10.0*	5.6*	2.7	1.2	11.6*
Cc1c(CCOC(=O)c2ccc([N+](=O)[O-])cc2)sc[n+]1CC(=O)c1ccccc1	-1.3	-4.4	-0.7	-2.0	2.5	-0.5	.	.
N/C(=N\OC(=O)c1cc(Cl)ccc1Cl)c1ccncc1	-1.1	4.5	-0.7	0.5	0.4	-2.1	.	.
CN1OC[C@@H]2CN3C(=NCCc4ccccc4)Sc4ccccc4[C@@H]3C[C@@H]21	-0.7	5.7	-0.1	1.9	.	0.8	.	.
Cc1ccc(NCC(=O)c2ccccc2)cc1Cl	-0.1	2.0	-0.3	7.7*	0.7	5.4	-0.1	3.3
Cc1ccccc1NC(=O)C(=O)Nc1ccccc1C	0.0	9.3	1.2	8.3*	1.9	2.5	0.7	4.8
Cc1ccc2oc(C(=O)N(CCO)Cc3ccccc3)c(C)c2c1	-1.1	0.6	-0.4	-2.1	0.4	-3.0	.	.
CC(C)CN1C(=O)[C@@]2(CC(=O)N(C)C2c2ccccc2)c2cc(-n3cc(CO)nn3)ccc21 (stereo partly specified)	-0.9	1.8	0.3	-1.6	.	-2.8	.	.
O=C1c2ccccc2C(=O)c2c(O)c(O)cc(O)c21	0.2	5.2	-0.2	1.9	-0.7	-0.4	.	.
O=S(=O)(c1cccc(-c2csc(-c3cccnc3)n2)c1)N1CCOCC1	-2.1	0.1	-1.1	-2.6	-1.4	-4.5	.	.
CN(C)CCNC(=O)C(=O)C1C(=O)Nc2ccccc21 (stereo unspecified)	0.9*	-1.1	-0.4	8.0*	.	0.3	-0.2	5.0
CC(=O)c1c(C)nc(Nc2nc3ccccc3s2)nc1C	1.6*	8.7	0.6	11.3*	.	4.5	1.6	13.1*
Clc1ccc2oc3c(Cl)ncnc3c2c1	-0.7	1.4	0.3	8.0*	-1.0	0.8	-0.2	4.2
N#CC1=C(N)Oc2c(ccc3ccccc23)C1c1ccsc1 (stereo unspecified)	0.9*	11.8*	-0.9	7.1*	-2.9	7.5	-0.1	3.9
